Measurements: article PMC7862700, “An all-to-all approach to the identification of sequence-specific readers for epigenetic DNA modifications on cytosine”

Columns and labels:
Assay in all cases: DAPPL (digital affinity profiling via proximity ligation, sequencing); 10 mM Tris-HCl pH 7.5, 50 mM NaCl, 1 mM DTT, 4% glycerol, room temperature, 30 min; GST-TFs on glutathione beads, 16-mer random dsDNA library, 0.1% formaldehyde crosslink after washing; high values mean tight binding
FLI1 = target: T1, FLI1 (Homo sapiens, UniProt Q01543 1-452); conditions: protein: recombinant; tags: N-terminal GST; dsDNA, one strand shown
T1 sequence: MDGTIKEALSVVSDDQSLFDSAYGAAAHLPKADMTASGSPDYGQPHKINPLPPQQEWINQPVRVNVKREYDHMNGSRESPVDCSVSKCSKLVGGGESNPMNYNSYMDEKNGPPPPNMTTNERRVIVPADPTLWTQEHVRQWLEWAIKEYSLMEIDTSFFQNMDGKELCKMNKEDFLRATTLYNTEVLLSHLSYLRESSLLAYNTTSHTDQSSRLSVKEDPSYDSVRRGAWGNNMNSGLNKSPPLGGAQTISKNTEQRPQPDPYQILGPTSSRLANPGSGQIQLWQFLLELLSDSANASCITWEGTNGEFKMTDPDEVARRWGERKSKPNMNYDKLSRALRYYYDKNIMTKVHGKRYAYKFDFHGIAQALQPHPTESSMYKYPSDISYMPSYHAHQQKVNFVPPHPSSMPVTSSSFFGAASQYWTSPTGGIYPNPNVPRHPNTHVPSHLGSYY
In short: (§1)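 Each value of binding signal is a hexamer's read frequency for a factor divided by the same hexamer's frequency in the tag-only sample. Barcoded, bead-captured GST fusions of human transcription factors made in yeast were pooled with that sample and incubated with 200 nmole of a random double-stranded 16-mer DNA library in Tris/NaCl/DTT/glycerol buffer at room temperature for 30 min. Washing, 0.1% formaldehyde crosslinking, proximity ligation, PCR and Illumina NextSeq500 sequencing followed.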

ELK1 = target: T2, ELK1 (Homo sapiens, UniProt P19419 1-428); conditions: protein: recombinant; tags: N-terminal GST; dsDNA, one strand shown
T2 sequence: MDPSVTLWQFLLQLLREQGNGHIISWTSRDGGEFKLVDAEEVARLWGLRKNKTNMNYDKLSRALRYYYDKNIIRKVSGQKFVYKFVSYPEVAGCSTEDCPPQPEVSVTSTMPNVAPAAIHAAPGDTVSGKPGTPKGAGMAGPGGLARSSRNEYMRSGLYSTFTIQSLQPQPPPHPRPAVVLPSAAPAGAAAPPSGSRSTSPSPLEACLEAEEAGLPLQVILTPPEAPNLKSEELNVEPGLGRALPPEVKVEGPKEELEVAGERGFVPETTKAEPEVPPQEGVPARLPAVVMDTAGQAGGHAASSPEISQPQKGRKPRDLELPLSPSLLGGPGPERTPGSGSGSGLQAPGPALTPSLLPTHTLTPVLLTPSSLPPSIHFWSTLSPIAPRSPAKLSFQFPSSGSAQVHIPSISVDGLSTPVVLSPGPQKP
In short: as §1

GABPA = target: T3, GABPA (Homo sapiens, UniProt Q06546 1-454); conditions: protein: recombinant; tags: N-terminal GST; dsDNA, one strand shown
T3 sequence: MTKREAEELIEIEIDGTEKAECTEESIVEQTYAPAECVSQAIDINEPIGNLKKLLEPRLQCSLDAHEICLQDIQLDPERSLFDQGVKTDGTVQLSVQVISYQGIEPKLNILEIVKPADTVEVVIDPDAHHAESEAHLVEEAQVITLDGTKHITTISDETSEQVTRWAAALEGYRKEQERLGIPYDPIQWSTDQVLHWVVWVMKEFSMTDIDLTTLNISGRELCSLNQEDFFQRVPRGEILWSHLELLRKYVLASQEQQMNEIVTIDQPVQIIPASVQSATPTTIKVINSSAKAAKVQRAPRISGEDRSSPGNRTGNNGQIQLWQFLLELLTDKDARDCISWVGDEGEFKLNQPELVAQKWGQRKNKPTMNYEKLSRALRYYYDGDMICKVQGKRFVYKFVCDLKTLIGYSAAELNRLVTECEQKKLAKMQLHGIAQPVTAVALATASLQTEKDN
In short: as §1

ERG = target: T4, ERG (Homo sapiens, UniProt P11308 1-479); conditions: protein: recombinant; tags: N-terminal GST; dsDNA, one strand shown
T4 sequence: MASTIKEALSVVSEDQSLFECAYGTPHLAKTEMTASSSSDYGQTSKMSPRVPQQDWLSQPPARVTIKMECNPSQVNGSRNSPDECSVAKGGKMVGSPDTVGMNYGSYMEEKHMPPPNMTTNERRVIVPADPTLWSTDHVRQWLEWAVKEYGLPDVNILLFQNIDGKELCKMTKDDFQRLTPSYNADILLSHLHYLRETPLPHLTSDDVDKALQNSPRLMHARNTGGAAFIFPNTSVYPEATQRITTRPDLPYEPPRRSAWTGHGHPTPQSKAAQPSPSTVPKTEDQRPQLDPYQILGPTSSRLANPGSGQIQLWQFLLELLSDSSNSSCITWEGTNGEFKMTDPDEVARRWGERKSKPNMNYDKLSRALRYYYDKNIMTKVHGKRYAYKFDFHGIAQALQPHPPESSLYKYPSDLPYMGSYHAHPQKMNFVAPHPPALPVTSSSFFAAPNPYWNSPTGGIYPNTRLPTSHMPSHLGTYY
In short: as §1

ELF1 = ELF1 (Homo sapiens, UniProt P32519 1-619); conditions: protein: recombinant; tags: N-terminal GST; dsDNA, one strand shown
ELF1, sequence (P32519 whole entry): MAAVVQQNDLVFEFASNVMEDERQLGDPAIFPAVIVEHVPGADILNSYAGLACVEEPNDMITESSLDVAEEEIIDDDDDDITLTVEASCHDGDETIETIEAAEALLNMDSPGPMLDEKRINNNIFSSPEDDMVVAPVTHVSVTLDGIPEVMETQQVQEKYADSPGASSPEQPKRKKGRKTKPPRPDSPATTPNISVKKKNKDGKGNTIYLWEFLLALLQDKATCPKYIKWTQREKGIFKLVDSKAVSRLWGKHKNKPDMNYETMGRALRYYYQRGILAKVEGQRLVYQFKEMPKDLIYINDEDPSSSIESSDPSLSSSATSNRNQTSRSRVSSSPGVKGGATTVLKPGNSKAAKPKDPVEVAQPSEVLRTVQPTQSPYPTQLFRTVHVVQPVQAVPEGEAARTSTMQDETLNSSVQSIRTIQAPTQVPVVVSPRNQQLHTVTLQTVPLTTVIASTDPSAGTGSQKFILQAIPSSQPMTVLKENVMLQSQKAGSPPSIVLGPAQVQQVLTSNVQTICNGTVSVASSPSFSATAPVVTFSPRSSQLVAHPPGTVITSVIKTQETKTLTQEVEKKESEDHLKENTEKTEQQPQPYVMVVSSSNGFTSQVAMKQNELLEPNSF
In short: as §1

EHF = target: T5, EHF (Homo sapiens, UniProt Q9NZC4 1-300); conditions: protein: recombinant; tags: N-terminal GST; dsDNA, one strand shown
T5 sequence: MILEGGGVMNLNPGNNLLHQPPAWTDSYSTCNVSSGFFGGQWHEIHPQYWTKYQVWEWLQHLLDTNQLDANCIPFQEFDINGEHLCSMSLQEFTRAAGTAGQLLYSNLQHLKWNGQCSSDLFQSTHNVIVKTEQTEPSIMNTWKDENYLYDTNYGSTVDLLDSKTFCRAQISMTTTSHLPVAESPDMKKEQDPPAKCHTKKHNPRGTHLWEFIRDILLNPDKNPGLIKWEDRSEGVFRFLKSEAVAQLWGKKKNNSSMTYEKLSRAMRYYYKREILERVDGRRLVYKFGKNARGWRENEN
In short: as §1

SPI1 = SPI1 (Homo sapiens, UniProt P17947 1-270); conditions: protein: recombinant; tags: N-terminal GST; dsDNA, one strand shown
In short: as §1

SPIB = SPIB (Homo sapiens, UniProt Q01892 1-262); conditions: protein: recombinant; tags: N-terminal GST; dsDNA, one strand shown
SPIB, sequence (Q01892 whole entry): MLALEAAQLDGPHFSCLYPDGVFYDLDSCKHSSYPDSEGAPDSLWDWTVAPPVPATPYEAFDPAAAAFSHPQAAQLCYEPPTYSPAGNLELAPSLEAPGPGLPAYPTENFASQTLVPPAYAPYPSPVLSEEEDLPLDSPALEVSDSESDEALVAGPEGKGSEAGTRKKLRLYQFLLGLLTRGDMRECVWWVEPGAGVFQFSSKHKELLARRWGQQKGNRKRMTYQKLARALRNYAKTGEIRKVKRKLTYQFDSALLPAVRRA
In short: as §1

ELK3 = target: T6, ELK3 (Homo sapiens, UniProt P41970 1-407); conditions: protein: recombinant; tags: N-terminal GST; dsDNA, one strand shown
T6 sequence: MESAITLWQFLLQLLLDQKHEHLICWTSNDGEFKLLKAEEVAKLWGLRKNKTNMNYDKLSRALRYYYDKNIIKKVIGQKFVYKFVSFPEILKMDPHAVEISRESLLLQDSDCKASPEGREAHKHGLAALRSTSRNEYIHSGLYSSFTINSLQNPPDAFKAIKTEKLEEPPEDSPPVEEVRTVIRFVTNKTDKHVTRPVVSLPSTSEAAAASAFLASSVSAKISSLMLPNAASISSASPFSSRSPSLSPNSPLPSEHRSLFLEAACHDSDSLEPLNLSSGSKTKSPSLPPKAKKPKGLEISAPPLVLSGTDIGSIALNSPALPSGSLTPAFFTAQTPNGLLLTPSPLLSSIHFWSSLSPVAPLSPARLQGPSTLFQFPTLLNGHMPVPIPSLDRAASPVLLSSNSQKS
In short: as §1

FEV = target: T7, FEV (Homo sapiens, UniProt Q99581 1-238); conditions: protein: recombinant; tags: N-terminal GST; dsDNA, one strand shown
T7 sequence: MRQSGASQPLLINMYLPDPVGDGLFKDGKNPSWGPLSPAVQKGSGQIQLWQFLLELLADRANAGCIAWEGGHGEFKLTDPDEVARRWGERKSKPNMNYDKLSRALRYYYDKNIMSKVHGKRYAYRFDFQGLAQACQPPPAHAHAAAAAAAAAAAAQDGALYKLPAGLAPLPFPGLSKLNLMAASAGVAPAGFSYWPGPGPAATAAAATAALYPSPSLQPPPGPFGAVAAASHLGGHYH
In short: as §1

ETV5 = ETV5 (Homo sapiens, UniProt P41161 1-510); conditions: protein: recombinant; tags: N-terminal GST; dsDNA, one strand shown
ETV5, sequence (P41161 whole entry): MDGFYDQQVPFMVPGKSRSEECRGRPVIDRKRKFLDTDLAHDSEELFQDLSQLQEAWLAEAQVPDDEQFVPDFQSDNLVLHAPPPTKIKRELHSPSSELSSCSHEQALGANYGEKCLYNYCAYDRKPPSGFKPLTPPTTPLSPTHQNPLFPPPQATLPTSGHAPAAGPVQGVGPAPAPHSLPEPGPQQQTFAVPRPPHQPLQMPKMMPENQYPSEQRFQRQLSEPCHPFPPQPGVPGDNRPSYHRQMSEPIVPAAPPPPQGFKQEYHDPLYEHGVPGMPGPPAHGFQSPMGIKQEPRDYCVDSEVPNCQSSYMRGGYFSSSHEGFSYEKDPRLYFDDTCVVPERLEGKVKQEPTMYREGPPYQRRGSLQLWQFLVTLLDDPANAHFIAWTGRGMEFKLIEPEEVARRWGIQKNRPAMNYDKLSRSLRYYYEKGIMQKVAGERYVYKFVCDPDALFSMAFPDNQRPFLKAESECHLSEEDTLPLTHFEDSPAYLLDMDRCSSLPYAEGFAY
In short: as §1

HSF1 = HSF1 (Homo sapiens, UniProt Q00613 1-529); conditions: protein: recombinant; tags: N-terminal GST; chain copies: 3; dsDNA, one strand shown
HSF1, sequence (Q00613 whole entry): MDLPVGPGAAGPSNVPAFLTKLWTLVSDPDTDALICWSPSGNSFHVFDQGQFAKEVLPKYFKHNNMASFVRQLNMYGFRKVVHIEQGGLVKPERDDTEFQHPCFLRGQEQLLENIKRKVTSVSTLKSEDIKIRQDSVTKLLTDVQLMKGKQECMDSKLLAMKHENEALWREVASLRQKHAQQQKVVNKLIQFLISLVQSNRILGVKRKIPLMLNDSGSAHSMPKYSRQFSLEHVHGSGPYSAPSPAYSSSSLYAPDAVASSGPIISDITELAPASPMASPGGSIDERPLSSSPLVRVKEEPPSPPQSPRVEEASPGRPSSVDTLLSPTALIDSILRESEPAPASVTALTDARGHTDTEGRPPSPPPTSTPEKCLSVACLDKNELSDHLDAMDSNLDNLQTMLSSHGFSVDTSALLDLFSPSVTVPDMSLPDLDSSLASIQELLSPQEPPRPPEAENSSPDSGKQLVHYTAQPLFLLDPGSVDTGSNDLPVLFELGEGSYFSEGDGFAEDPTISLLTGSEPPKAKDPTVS
In short: as §1

SPIC = target: T8, SPIC (Homo sapiens, UniProt Q8N5J4 1-248); conditions: protein: recombinant; tags: N-terminal GST; dsDNA, one strand shown
T8 sequence: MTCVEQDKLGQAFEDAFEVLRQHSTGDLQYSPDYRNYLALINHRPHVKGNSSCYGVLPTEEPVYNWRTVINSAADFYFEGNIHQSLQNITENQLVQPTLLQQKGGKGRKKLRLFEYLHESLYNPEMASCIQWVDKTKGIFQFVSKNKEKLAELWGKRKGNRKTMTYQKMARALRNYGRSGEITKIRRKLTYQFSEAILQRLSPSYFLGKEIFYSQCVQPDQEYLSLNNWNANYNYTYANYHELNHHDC
In short: as §1

ELF4 = ELF4 (Homo sapiens, UniProt Q99607 1-663); conditions: protein: recombinant; tags: N-terminal GST; dsDNA, one strand shown
ELF4, sequence (Q99607 whole entry): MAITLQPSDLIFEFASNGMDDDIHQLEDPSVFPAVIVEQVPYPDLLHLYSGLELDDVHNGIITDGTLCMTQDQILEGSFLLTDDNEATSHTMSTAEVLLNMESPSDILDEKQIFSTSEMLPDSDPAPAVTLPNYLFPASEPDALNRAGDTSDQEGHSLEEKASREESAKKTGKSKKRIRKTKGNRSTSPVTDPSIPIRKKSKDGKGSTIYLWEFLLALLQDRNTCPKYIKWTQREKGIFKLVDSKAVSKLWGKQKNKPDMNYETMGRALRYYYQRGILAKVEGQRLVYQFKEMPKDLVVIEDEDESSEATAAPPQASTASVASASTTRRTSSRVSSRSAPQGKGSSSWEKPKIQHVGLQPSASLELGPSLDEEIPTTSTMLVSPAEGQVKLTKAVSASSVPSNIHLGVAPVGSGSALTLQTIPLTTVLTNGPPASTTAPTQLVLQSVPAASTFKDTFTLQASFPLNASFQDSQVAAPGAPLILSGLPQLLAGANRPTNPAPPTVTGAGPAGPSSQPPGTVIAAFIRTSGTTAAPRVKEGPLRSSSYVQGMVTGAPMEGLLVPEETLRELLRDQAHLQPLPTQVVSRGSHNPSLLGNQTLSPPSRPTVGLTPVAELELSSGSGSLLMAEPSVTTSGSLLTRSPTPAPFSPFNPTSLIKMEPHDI
In short: as §1

ELK4 = target: T9, ELK4 (Homo sapiens, UniProt P28324-2 1-405); conditions: protein: recombinant; tags: N-terminal GST; dsDNA, one strand shown
T9 sequence: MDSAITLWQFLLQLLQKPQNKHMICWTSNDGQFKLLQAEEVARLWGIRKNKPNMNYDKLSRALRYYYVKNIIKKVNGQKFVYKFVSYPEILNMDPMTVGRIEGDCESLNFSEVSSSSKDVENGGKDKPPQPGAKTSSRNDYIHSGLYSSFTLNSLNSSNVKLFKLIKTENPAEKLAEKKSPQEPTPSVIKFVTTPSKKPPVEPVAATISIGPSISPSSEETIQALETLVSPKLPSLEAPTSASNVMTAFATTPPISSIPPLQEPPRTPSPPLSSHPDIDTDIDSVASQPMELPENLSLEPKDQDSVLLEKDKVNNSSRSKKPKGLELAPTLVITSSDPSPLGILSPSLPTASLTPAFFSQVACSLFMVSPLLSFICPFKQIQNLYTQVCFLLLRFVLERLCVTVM
In short: as §1

ETV2 = target: T10, ETV2 (Homo sapiens, UniProt O00321 1-342); conditions: protein: recombinant; tags: N-terminal GST; dsDNA, one strand shown
T10 sequence: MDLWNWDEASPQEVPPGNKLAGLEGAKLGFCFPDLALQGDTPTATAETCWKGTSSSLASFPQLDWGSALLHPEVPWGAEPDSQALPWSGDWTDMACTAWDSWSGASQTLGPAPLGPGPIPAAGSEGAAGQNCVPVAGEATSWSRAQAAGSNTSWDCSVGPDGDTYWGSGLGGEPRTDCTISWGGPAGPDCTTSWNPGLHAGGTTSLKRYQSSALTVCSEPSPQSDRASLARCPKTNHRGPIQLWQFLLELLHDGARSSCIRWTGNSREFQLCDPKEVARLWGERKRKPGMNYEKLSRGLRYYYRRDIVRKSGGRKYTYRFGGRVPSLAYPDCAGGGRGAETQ
In short: as §1

ELF3 = target: T11, ELF3 (Homo sapiens, UniProt P78545 1-371); conditions: protein: recombinant; tags: N-terminal GST; dsDNA, one strand shown
T11 sequence: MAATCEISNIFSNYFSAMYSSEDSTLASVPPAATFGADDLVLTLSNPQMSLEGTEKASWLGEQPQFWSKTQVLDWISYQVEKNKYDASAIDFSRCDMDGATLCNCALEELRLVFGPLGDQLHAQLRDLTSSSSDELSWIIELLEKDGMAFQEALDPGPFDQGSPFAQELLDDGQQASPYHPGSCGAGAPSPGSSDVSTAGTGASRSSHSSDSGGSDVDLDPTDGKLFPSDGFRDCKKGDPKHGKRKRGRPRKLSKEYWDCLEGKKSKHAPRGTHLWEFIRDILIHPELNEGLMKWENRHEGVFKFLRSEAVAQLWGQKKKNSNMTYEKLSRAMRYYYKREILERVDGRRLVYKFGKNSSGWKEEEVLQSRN
In short: as §1

CRX = CRX (Homo sapiens, UniProt O43186 1-299); conditions: protein: recombinant; tags: N-terminal GST; dsDNA, one strand shown
CRX, sequence (O43186 whole entry): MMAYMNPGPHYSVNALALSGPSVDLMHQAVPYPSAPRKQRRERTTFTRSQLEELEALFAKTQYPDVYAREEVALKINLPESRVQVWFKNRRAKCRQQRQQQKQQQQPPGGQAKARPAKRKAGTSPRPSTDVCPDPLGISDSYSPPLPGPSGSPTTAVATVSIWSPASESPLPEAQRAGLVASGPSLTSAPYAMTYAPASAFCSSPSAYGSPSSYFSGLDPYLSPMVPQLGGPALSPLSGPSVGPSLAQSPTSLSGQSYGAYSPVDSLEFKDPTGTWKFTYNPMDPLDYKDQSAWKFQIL
In short: as §1

ETV1 = ETV1 (Homo sapiens, UniProt P50549 1-477); conditions: protein: recombinant; tags: N-terminal GST; dsDNA, one strand shown
ETV1, sequence (P50549 whole entry): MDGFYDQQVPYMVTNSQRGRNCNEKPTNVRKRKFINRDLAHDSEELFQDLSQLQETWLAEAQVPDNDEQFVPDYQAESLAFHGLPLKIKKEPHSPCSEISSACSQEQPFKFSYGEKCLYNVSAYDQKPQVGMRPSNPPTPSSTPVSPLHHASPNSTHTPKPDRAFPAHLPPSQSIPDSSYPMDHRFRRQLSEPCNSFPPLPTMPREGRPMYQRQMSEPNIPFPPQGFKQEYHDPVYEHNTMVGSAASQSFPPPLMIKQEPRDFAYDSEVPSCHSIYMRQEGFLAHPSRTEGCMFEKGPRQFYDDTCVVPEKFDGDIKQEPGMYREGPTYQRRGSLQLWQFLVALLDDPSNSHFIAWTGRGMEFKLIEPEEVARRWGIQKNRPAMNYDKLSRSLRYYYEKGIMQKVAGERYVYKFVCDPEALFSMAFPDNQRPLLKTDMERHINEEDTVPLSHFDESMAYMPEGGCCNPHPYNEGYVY
In short: as §1

ATGGTT
binding signal (FLI1): 1.41 fold enrichment (6-mer frequency, TF over GST control)
binding signal (ELK1): 1.28 fold enrichment (6-mer frequency, TF over GST control)
binding signal (GABPA): 1.28 fold enrichment (6-mer frequency, TF over GST control)
binding signal (ERG): 1.35 fold enrichment (6-mer frequency, TF over GST control)
binding signal (ELF1): 1.39 fold enrichment (6-mer frequency, TF over GST control)
binding signal (EHF): 1.28 fold enrichment (6-mer frequency, TF over GST control)
binding signal (SPI1): 1.3 fold enrichment (6-mer frequency, TF over GST control)
binding signal (SPIB): 1.3 fold enrichment (6-mer frequency, TF over GST control)
binding signal (ELK3): 1.39 fold enrichment (6-mer frequency, TF over GST control)
binding signal (FEV): 1.34 fold enrichment (6-mer frequency, TF over GST control)
binding signal (ETV5): 1.31 fold enrichment (6-mer frequency, TF over GST control)
binding signal (HSF1): 1.25 fold enrichment (6-mer frequency, TF over GST control)
binding signal (SPIC): 1.33 fold enrichment (6-mer frequency, TF over GST control)
binding signal (ELF4): 1.32 fold enrichment (6-mer frequency, TF over GST control)
binding signal (ELK4): 1.42 fold enrichment (6-mer frequency, TF over GST control)
binding signal (ETV2): 1.24 fold enrichment (6-mer frequency, TF over GST control)
binding signal (ELF3): 1.38 fold enrichment (6-mer frequency, TF over GST control)
binding signal (CRX): 1.17 fold enrichment (6-mer frequency, TF over GST control)
binding signal (ETV1): 1.42 fold enrichment (6-mer frequency, TF over GST control)
